# Hits are enriched below; roughly 0.52% of the tested compounds scored in any of these assays.
# Sa growth 42C: blocks Staphylococcus aureus growth; relative growth, % (test concentration not listed); AID 720641; S. aureus RN4220 growth, OD600, 20 h, 42 °C; active compounds read low; actives 0.53% (n = 170,000);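 active = relative growth at most 50% at the other temperature and 20+ points below 30 °C, or under 10% at both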
# S aureus helic: S. aureus DNA helicase inhibition; inhibition, % (no concentration beside the values); purified S. aureus helicase, fluorescence unwinding assay; actives 0.05% (n = 120,000); in the data active = inhibition above about 25%, passing the limit was not always enough;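 note: 0% = mean of negative control wells and 100% = mean of positive control wells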
# Starred values were filed as active, the others as inactive; x = no result shown.
SMILES,Sa growth 42C,S aureus helic
COc1ccc(NC(=O)c2sc(=S)n3c2[nH]c(=O)c2ccccc23)cc1,35.3,-13.0
CCOC(=O)c1c2c(n3ccccc13)C(=O)c1ccccc1C2=O,9.7*,-9.0
Cc1cccc(Cc2cnc(N3C(=N)SC(C)C3=O)s2)c1 (centres undefined),2.8*,0.0
O=C(O)CCc1ccc(-c2cccs2)o1,93.8,11.0
O=C(NCC(c1ccc2c(c1)OCO2)N1CCN(c2ccccc2)CC1)c1ccc(F)c(F)c1 (centres undefined),126.5,x
COc1ccccc1CNC(=O)C(CC(C)C)NS(=O)(=O)c1ccc2nc(C)sc2c1 (centres undefined),67.8,8.0
CCC1CCc2[nH]c(=S)c(C#N)c(C(F)(F)F)c2C1 (centres undefined),8.0*,16.0
COC(=O)C1=C(C)OC(N)=C(C#N)C1c1cc(C)cc(Cn2ccc(C(F)(F)F)n2)c1C (centres undefined),98.5,9.0
C(=Nc1cccnc1)c1ccccc1,102.7,-17.0
CCCCSc1nc2c(c(C(F)(F)F)c1C#N)CCC2,108.8,9.0
COc1ccc(CNc2cc(C)nc3ccc(OC)cc23)cc1,75.5,-11.0
CC1CCc2c(sc3ncn(CC(=O)N4CCCC4)c(=O)c23)C1 (centres undefined),109.3,6.0
CCN1CCCC1CNC(=O)Nc1ccc(Cl)c(Cl)c1 (centres undefined),0.6*,10.0
CCCN1C(=O)/C(=C2/C(=O)N(Cc3ccc(C)cc3)c3ccccc32)SC1=S,x,-22.0
FC(F)(F)c1ccc(NCC2CCCO2)nc1 (centres undefined),106.8,9.0
C/C(=N\NC(N)N)C1CCCCCCCCCCC1,-0.4*,0.0
Cc1ccc(CSc2nc(-c3cccs3)ccc2C#N)cc1,98.9,x
Cc1ccc(S(=O)(=O)C2(C(=O)N3CCCC3)CC2)cc1,116.7,16.0
Cc1nccc(-c2cccc(NN=C(C#N)C#N)c2)n1,-0.4*,20.0
Cc1c(NC(=O)CSc2nnc(-c3cnccn3)s2)c(=O)n(-c2ccccc2)n1C,87.8,-4.0
COc1cccc(C(=O)NCCn2c(C)cc3ccccc32)c1,105.4,24.0
CC(=O)N=C(C)CC1(OC(C)=O)C(=O)N(C)c2ccccc21 (centres undefined),99.4,12.0
CC(C)(C)c1ccc(OCCCn2ccnc2)cc1,2.3*,-8.0
CCCn1c(NC(=O)C2CCCC2)nc2ccccc21,-0.9*,-4.0
CC(Oc1ccc(F)cc1)C(=O)Nc1nc(-c2ccc(F)cc2)ns1 (centres undefined),2.3*,x
SMILES,Sa growth 42C,S aureus helic
c1cncc(-c2nc(Nc3ccc4c(c3)OCO4)c3ccccc3n2)c1,46.5,1.0
CC1CCN(C(=O)COC(=O)c2ccc(I)cc2)CC1,115.6,10.0
Cc1cc(C(=O)CSc2n[nH]c(N)n2)c(C)n1Cc1ccc2c(c1)OCO2,114.5,-14.0
CC1=C(C(=O)O)N2C(=O)[C@@H](NC(=O)[C@H](N)c3ccccc3)[C@H]2SC1,91.9,x
O=C(NCc1ccccc1)c1nc(S(=O)(=O)Cc2ccc(F)cc2)ncc1Cl,14.9,x
COc1cccc(-n2c(SCC(=O)Nc3ccc4[nH]c(=O)[nH]c4c3)nc3ccccc3c2=O)c1,102.2,2.0
COCC1=C(C(=O)OC(C)OC(=O)OC(C)C)N2C(=O)[C@@H](NC(=O)/C(=N/OC)c3csc(N)n3)[C@H]2SC1 (some centres undefined),37.1,x
CCOC(=O)c1c(N)sc(SC#N)c1-c1ccccc1,4.9*,21.0
N#CSc1cnc(NC2CCCCC2)s1,5.0*,-2.0
N#CC(C#N)=NNc1ccc(SC(F)F)cc1,0.9*,30.0
CS(=O)(=O)N(CCC#N)Cc1ccc(/C=C2\C(=O)N(c3ccccc3)c3ccccc32)o1,78.3,-20.0
C#CCN1C(=O)S/C(=C\c2ccc(OCc3ccc(C(=O)O)o3)cc2)C1=O,103.8,2.0
CC1CN(Cc2cc(Cl)c3cccnc3c2O)CC(C)O1 (centres undefined),0.6*,1.0
CCN(CC)S(=O)(=O)c1ccc(Oc2ccc(Cl)cc2C)nc1,98.3,4.0
O=S(=O)(NC1=NCC2CCCC2N1)c1ccccc1 (centres undefined),96.6,x
FC(F)(F)c1nc(SCc2ccc(Cl)cc2Cl)n[nH]1,-0.8*,x
O=C1N=c2ccccc2=C1c1c(O)[nH]c2ccc(Cl)cc12,48.9*,-7.0
CN(C)Cc1ccccc1CNC(=O)CCC1CCCC1,98.2,-14.0
CC(NC(=O)Cc1nn[nH]n1)c1ccccc1 (centres undefined),84.1,13.0
CN1/C(=C\C(=O)CN2C(=O)NC3(CCc4ccccc43)C2=O)C(C)(C)c2ccccc21 (centres undefined),-0.9*,-19.0
CC(=O)OCC1=C(C(=O)O)N2C(=O)[C@@H](NC(=O)Cc3cccs3)[C@H]2SC1,-0.7*,x
C=C1c2cccc(O)c2C(O)=C2C(=O)[C@]3(O)C(O)=C(C(N)=O)C(=O)[C@@H](N(C)C)[C@@H]3[C@@H](O)[C@H]12,0.1*,x
CO[C@H]1C[C@H](O[C@H]2[C@H](C)[C@@H](O[C@@H]3O[C@H](C)C[C@H](N(C)C)[C@H]3OC(C)=O)[C@@H](C)C[C@@]3(CO3)C(=O)[C@H](C)[C@@H](OC(C)=O)[C@@H](C)[C@@H](C)OC(=O)[C@@H]2C)O[C@@H](C)[C@@H]1OC(C)=O,3.7*,x
Cc1sc2nc(SCC(=O)NC3CCCCC3)[nH]c(=O)c2c1C,81.4,4.0
Cc1ccc2oc(-c3ccccc3)cc(=NCCO)c2c1,102.8,44.0*
SMILES,Sa growth 42C,S aureus helic
O=C(Nc1ccccc1)Nc1ccc2nnsc2c1,2.4*,x
O=C(Nc1ccnn1C1CCCC1)c1ccc(OC(F)F)cc1,85.6,-2.0
Clc1ccc(C2Oc3ccccc3C3CC(c4ccco4)=NN32)cc1 (centres undefined),113.1,-12.0
Cc1cc(C)cc(OC(=O)c2cc(-c3ccc4c(c3)OCCO4)on2)c1,1.7*,x
CCOC(=O)CC(N)=S,110.6,0.0
O=C(NC1CCSc2ccccc21)C1=CC=CN2CCS(=O)(=O)N=C12 (centres undefined),93.5,-11.0
COc1ccc2[nH]c3c(=O)n(-c4ccc(C)c(C)c4)c(O)nc3c2c1,91.3,-11.0
CCN(Cc1ccccc1)C(=O)Cc1ccccc1,103.2,x
COc1cc(C(=O)OCC(=O)/C=C2/N(C)c3ccccc3C2(C)C)ccc1OCC(=O)N1CCOCC1,83.2,-9.0
Nc1ncc(Cc2cccc(Cl)c2)s1,110.6,10.0
CCOC(=O)c1c(-c2c(Cl)cccc2Cl)noc1N,104.2,x
COc1ccc(C2C(C(=O)N3CCN(c4ccc(F)cc4)CC3)CCC(=O)N2c2ccc(OC)cc2)cc1 (centres undefined),97.1,0.0
O=C(c1ccccc1)c1ccc(N=Cc2ccccc2O)cc1,82.7,-13.0
N=C1S/C(=C/c2ccccc2)C(=O)N1c1nonc1N,90.8,12.0
Cc1cc(C)cc(NC(=S)NC2CCCCC2)c1,78.5,x
COc1ccccc1NC(=O)C(C)n1nc(C(=O)O)c2ccccc2c1=O (centres undefined),93.4,8.0
O=C(Nc1cccc(Cl)c1)c1c(NC(=O)C(F)(F)F)sc2c1CCCC2,-1.2*,x
Cc1ccc(S(=O)(=O)CCc2nnc(NC(=O)CCCC(=O)Nc3cc(C)on3)s2)cc1,106.5,4.0
CCN(c1ccccc1)S(=O)(=O)c1ccc(Cl)cc1,88.3,0.0
CCc1nnc2c3ccccc3nc(Nc3cccc(C(=O)O)c3)n12,88.4,0.0
